# From PubChem BioAssay (NCI)
# This is part of a sample that, as a whole, favours compounds with a hit. Of some 83,000 tested, about 20% had one in any assay.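 Percent growth is the endpoint: 0 to 100 indicates growth inhibition (40 means 60% inhibition), 0 means no net growth, and negative values indicate cell death.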 A number with no mark means an inactive call. The source made the active and inactive calls. The calls were made as follows: active = growth percent below 10; inactive = the rest.
# Columns and labels:
# Experiment in all cases: NCI-60 one-dose screen, 48 h (100 = growth as untreated, 0 = no growth, -100 = all killed)
# Conditions in all cases: 10 µM unless noted
# HCT-15 colon = tested on: HCT-15 colon
# HT29 colon = tested on: HT29 colon
# SNB-75 CNS = tested on: SNB-75 CNS
# SNB-19 CNS = tested on: SNB-19 CNS
# U251 CNS = tested on: U251 CNS
# PC-3 prostate = tested on: PC-3 prostate
# SK-MEL-5 melanoma = tested on: SK-MEL-5 melanoma
# UACC-62 melanoma = tested on: UACC-62 melanoma
# LOX IMVI melanoma = tested on: LOX IMVI melanoma
# SK-MEL-28 melanoma = tested on: SK-MEL-28 melanoma
# SK-MEL-2 melanoma = tested on: SK-MEL-2 melanoma
# EKVX NSCLC = tested on: EKVX NSCLC
# SN12C renal = tested on: SN12C renal
# UO-31 renal = tested on: UO-31 renal
# TK-10 renal = tested on: TK-10 renal
# CAKI-1 renal = tested on: CAKI-1 renal
# CCRF-CEM leukemia = tested on: CCRF-CEM leukemia
# MOLT-4 leukemia = tested on: MOLT-4 leukemia
# ACHN renal = tested on: ACHN renal
# A498 renal = tested on: A498 renal
SMILES,growth (HCT-15 colon),growth (HT29 colon),growth (SNB-75 CNS),growth (SNB-19 CNS),growth (U251 CNS),growth (PC-3 prostate),growth (SK-MEL-5 melanoma),growth (UACC-62 melanoma),growth (LOX IMVI melanoma),growth (SK-MEL-28 melanoma),growth (SK-MEL-2 melanoma),growth (EKVX NSCLC),growth (SN12C renal),growth (UO-31 renal),growth (TK-10 renal),growth (CAKI-1 renal),growth (CCRF-CEM leukemia),growth (MOLT-4 leukemia),growth (ACHN renal),growth (A498 renal)
COc1ccccc1N1CCN(C(=O)c2ccc3nc(NC(=O)c4ccc(NCCc5ccccc5)c([N+](=O)[O-])c4)sc3c2)CC1,81.5%,83.4%,91.4%,95.2%,86.4%,77.9%,84.4%,71.8%,81.6%,91.5%,93.4%,89%,77.2%,60.1%,110%,73.4%,77.6%,95.4%,–,–
COc1ccc(/C=C/C(=O)c2ccc(Nc3ncnc4ccccc34)cc2)cc1OC,75.9%,13.9%,92.2%,79.1%,54.1%,65.4%,91.9%,87.1%,–,98.1%,124%,78.3%,88.5%,71.2%,98.8%,75.6%,49.7%,48.2%,88.8%,–
COC(=O)C1NC(=S)N(c2ccc(Cl)cc2)C1/C=C/c1ccccc1 (stereo unspecified),99.4%,104%,127%,103%,97.5%,86.2%,102%,89.3%,–,118%,102%,92.4%,99.3%,86.8%,105%,91.3%,100%,103%,96.3%,–
CC(=O)O[C@H]1CC[C@@]2(C)[C@@H](CC[C@@H]3[C@@H]2CC[C@@]2(C)[C@H]3CC[C@]2(O)C(C)=O)C1,102%,107%,94.9%,102%,94%,95.7%,94%,91%,–,103%,117%,87.1%,96.4%,92.7%,99.2%,99.3%,98.9%,97.6%,88.6%,90%
O=C(Nc1cccc(Cl)c1)c1cc(Cl)ccc1O,12%,15.5%,-26.8% (active),15.9%,15.7%,-4.48% (active),-54.4% (active),–,–,10.1%,-17.7% (active),7.96% (active),-0.418% (active),7.54% (active),13.4%,-7.81% (active),12.9%,4.18% (active),-0.748% (active),–
COc1cccc2cc(-c3cc4ccccc4[nH]3)/c(=N/C(=S)Nc3ccc(C)cc3)oc12,72%,86.3%,-8.91% (active),52.8%,74.9%,55.6%,73.8%,–,71.2%,78.4%,85%,60.9%,77.6%,85.3%,94.3%,19.2%,–,101%,27.9%,–
Cc1ccc(-c2csc(/N=C3\C(=O)Nc4ccccc43)n2)cc1,32%,-8.75% (active),55.5%,22.8%,-47.5% (active),2.72% (active),-20.2% (active),–,-0.0538% (active),13.7%,-51.2% (active),33.6%,23.4%,42%,8.33% (active),–,6.64% (active),-19.5% (active),–,5.79% (active)
CCNC(=S)NNC(=O)c1cc2ccc1CCc1ccc(cc1)CC2,96.7%,104%,89.8%,100%,101%,91.1%,96.7%,–,102%,101%,102%,94.4%,95.3%,83.7%,103%,94.9%,107%,102%,107%,–
N#C/C(=C\c1ccc(Br)cc1)n1nnc2cccc(F)c21,1.81% (active),11.8%,-24.8% (active),25.6%,15.6%,29%,1.82% (active),–,-56.3% (active),49.5%,22.3%,61.8%,4.62% (active),2.69% (active),15.6%,18.2%,-2.73% (active),1.33% (active),20.2%,–
Fc1ccc(-n2cc(COc3ncnc4sc5c(c34)CCCC5)nn2)cc1Cl,100%,97.3%,90.5%,94.7%,99.7%,89.5%,103%,–,–,110%,103%,94.1%,98.7%,82.3%,113%,92.7%,89%,98.8%,102%,–
COc1cccc(NC(=O)c2cccc(-c3cc(=O)c4c(OC)c(OC)c(OC)cc4o3)c2)c1,54.7%,50.8%,89.8%,82.5%,62.1%,57.1%,63.9%,–,49.9%,73.4%,75.7%,81.3%,62.3%,31.6%,78.8%,74.7%,40.5%,48.5%,–,–
COc1ccc(C(O)c2cc3c(N)c(C(=O)Nc4cccc(Br)c4C)sc3nc2C)cc1 (stereo unspecified),18.6%,-16% (active),-1.38% (active),44%,20.9%,26.9%,-7.36% (active),–,32.7%,64.7%,9.35% (active),37.7%,17.9%,33.5%,27%,41.1%,16.4%,23.1%,29.1%,-16.1% (active)
CCNNC(=O)[C@@H]1[C@H](c2cc(OC)c(OC)c(OC)c2)c2cc3c(cc2[C@H](O)[C@H]1CO)OCO3,5.4% (active),-10% (active),30.3%,35.6%,12.7%,12.5%,-38.8% (active),–,14.4%,55%,21.6%,44.8%,24%,42%,41.6%,29.3%,14.6%,12.8%,28.6%,–
COc1ccc2nc(N=Nc3c(O)ccc4ccccc34)sc2c1,31.4%,28.2%,49.4%,31.8%,23.1%,49.1%,4.14% (active),7.36% (active),–,35.5%,59.3%,17.8%,50.4%,20.7%,69.1%,–,31.3%,19.9%,17.2%,79%
CN1CCN(Cc2ccc(NC(=O)c3cncc(C#Cc4cnccc4C(F)(F)F)c3)cc2C(F)(F)F)CC1,70.2%,23.5%,89%,103%,78.4%,80.4%,75.1%,–,20.9%,56.6%,73.4%,87.6%,75.7%,67.2%,109%,93.8%,82.9%,45.7%,75.8%,78.4%
COc1ccc(/C(=C\c2ccccc2)C(=O)O)cc1OC,102%,103%,81.6%,95.7%,99.6%,96.9%,93%,93%,–,106%,98.3%,101%,98.4%,88.9%,104%,97.4%,117%,108%,94.8%,–
Fc1ccc(C2CC(c3cccc(Nc4ccncc4)c3)=NN2c2ccccc2)cc1 (stereo unspecified),2.73% (active),0.645% (active),68.2%,79%,18.9%,40.6%,76.4%,88.8%,–,-57% (active),90.2%,90.1%,75.8%,62.8%,80.3%,48.1%,32.4%,5.35% (active),75.3%,–
COc1ccc2c(c1)c(CC(=O)NCCOCCOCC(=O)Nc1ccc(OC)c(C(N)=O)c1O)c(C)n2C(=O)c1ccc(Cl)cc1,95.5%,102%,89.6%,106%,93.3%,74.6%,96.6%,–,90%,119%,89%,94.4%,101%,74.4%,100%,–,107%,74.7%,109%,86.6%
O=C1C(=O)c2c(nc3ncccn23)-c2ccccc21,-67.2% (active),-17.2% (active),-92.8% (active),-88% (active),-84% (active),-4.28% (active),-99.4% (active),–,-88% (active),-85.7% (active),-58.9% (active),-75.8% (active),-82.3% (active),-98.4% (active),-52.4% (active),–,-3.54% (active),-46.6% (active),-100% (active),-95.9% (active)
CC1(C)CCCN1CCCN1c2ccccc2Sc2ccc(Cl)cc21,50.7%,26.4%,91%,69.1%,58.3%,52.6%,2.18% (active),–,57.9%,72%,117%,61.5%,68.1%,42.3%,84.6%,60%,41.7%,41.7%,61.8%,61.7%
COc1cc2nc(-c3ccc(C(F)(F)F)cc3)cc(OCCN3CCC(O)CC3)c2cc1OC,53.8%,47%,58.1%,89%,69.2%,71.8%,68%,84.5%,–,80.7%,103%,61.9%,57.5%,52.4%,86.1%,34.6%,84.8%,77%,75.5%,–
O=S(=O)(NCCNc1nccc(-c2c(-c3ccc(F)c(O)c3)nc3occn23)n1)c1ccccc1,76.6%,61.5%,71.9%,73.8%,60.4%,55.8%,22.8%,–,33.7%,27.3%,17%,81.6%,48.8%,35.2%,121%,44.1%,38.5%,47.8%,33.9%,103%
